According to PubChem BioAssay AID1851 (National Center for Advancing Translational Sciences (NCATS), 2009):
About 2,600 (16%) of roughly 16,000 compounds were called active. Roughly 20% stayed inconclusive and do not appear here. Calls come from the whole dose curve; as a rule, active = well fitted curve in the direction sought with a large enough effect; inconclusive = small, poorly fitted or top-dose-only effect, or effect the other way; inactive = no such curve, though single readings can be large or run the other way. A selection follows.

Target: Cytochrome P450 2D6 (Homo sapiens) (UniProt P10635)
Test: Cytochrome panel assay with activity outcomes
Settings: recombinant CYP, pro-luciferin dealkylation, luminescence, p450-cyp2d6; series mostly up to 57.1 µM
% is set by controls: 0 for no effect and ±100 for the full control effect.

Chain of Cytochrome P450 2D6 (Homo sapiens) (P10635 whole entry, looked up): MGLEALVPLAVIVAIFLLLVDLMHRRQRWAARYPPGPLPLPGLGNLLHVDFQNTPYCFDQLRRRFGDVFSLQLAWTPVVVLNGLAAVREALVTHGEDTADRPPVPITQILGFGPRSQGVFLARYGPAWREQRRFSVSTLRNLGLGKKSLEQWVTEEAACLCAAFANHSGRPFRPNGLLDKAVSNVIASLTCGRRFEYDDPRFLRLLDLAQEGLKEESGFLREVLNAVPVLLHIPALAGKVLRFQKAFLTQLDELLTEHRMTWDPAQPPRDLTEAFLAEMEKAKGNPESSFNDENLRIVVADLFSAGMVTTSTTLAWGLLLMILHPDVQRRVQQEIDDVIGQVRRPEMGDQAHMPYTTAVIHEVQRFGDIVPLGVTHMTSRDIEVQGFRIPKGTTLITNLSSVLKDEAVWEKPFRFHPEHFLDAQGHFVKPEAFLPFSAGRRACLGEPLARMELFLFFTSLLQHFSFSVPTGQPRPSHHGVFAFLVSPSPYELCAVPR

AC50, inactive:
CC(C)(C)c1ccc(OCC(=O)NNC(=O)Cc2cccs2)cc1, COC(=O)c1ccc(C(=O)OC)c(NC(=O)CSCc2ccc(Br)cc2)c1, Cc1nonc1NC(=O)N1CCCC1, O=C(CSc1nc2ccccc2[nH]1)Nc1c(F)cccc1F, CC(C)(C)NC[C@H](O)COc1cccc2[nH]c(=O)[nH]c12, COc1ccc(NC(=O)N2CCCC3(CCN(C(=O)c4ccco4)CC3)C2)cc1, COc1ccc([C@H]2Sc3ccccc3N(CCN(C)C)C(=O)[C@H]2OC(C)=O)cc1, NC/C=C\C(=O)O, O=c1ccn(-c2cccc(C(F)(F)F)c2)nc1-c1ccn(-c2ccccc2F)n1, CCCN(C(=S)Nc1ccccc1)C1CCS(=O)(=O)C1 (stereo unspecified), C=C[C@@]1(C)CC(=O)[C@@]2(O)[C@@]3(C)[C@@H](O)CCC(C)(C)[C@@H]3[C@H](OC(=O)CCN(C)C)[C@H](OC(C)=O)[C@@]2(C)O1, COc1ccc(N2CCN(C(=O)CSc3nnc4c5cc(C)ccc5n(C)c4n3)CC2)cc1, Cc1ccc(NC(=O)CCSc2nnc3ccccn23)cc1, O=c1cc(-c2ccccc2)[nH]c2nc(Cl)ccc12, COC(=O)[C@@H](NC(=O)Nc1ccc(C(C)=O)cc1)C(C)C, O=C(Nc1cccc2ncccc12)c1cccc(F)c1, COc1ccc(-n2ncc3c(NCC4CCCO4)ncnc32)cc1 (stereo unspecified), COc1ccc(/C=C2\OC(=O)c3c(OC)cccc32)cc1OC, COc1ccc(C(=O)N2CCC[C@@]3(CCN(Cc4ccc(C#N)cc4)C3)C2)cc1, O=C1C2Sc3[nH]c(=O)sc3C(c3ccccc3)C2C(=O)N1c1ccccc1 (stereo unspecified), O=C(NNC(=S)Nc1ccccc1)C1CC1, Cc1cccc(N(C)C(=S)Oc2ccc3ccccc3c2)c1, CC(C)NC[C@@H](O)COc1cccc2ccccc12, CCOc1ccc(NC(=O)Cn2nnc(C(=O)NCc3ccccc3OC)c2N)cc1, CC1CN(C(=O)c2cc3c(s2)CCC3)CC(C)O1 (stereo unspecified), Cc1ccc(C)c(/C(O)=C2/C(=O)C(=O)N(CCN3CCOCC3)C2c2ccco2)c1 (stereo unspecified), Cn1cc(-c2nc3cncnc3n(Cc3ccccc3Cl)c2=O)c2ccccc21, CCC1C(=O)N=C(SCC(=O)Nc2ccc(C(=O)OC)cc2)NC1=O (stereo unspecified), CN(Cc1ccccc1)c1nc(-c2ccc([N+](=O)[O-])cc2)nc2ccccc12, CCNc1ncc2nc(-c3ccccc3)c(=O)n(Cc3cccs3)c2n1, COc1cc(C(=O)Nc2nc3ccc4nc(C)sc4c3s2)cc(OC)c1OC, C=CC(=O)NC(C)(C)Cc1ccccc1, O=C(Nc1ccccc1)c1cc(-n2cnnc2)ccc1Cl, COCCn1c(=O)c(-c2cccc(C#N)c2)nc2cnc(OCc3ccccc3)nc21, CCCC[C@]1(C2CCCC2)Cc2cc(OCC(=O)O)c(Cl)c(Cl)c2C1=O, COc1ccccc1NC(=O)C(C/C=C(\C)Cl)C(C)=O (stereo unspecified), Cc1ccc(NCCC(=O)c2ccc(Cl)cc2)cc1C, COc1ccc(-c2cc(C(F)(F)F)n3nc(C(=O)NCc4ccco4)c(Cl)c3n2)cc1, O=C(Nc1ncc(Cc2ccccc2)s1)C1COc2ccccc2O1 (stereo unspecified), Cc1ccc(N(C(=O)C(F)(F)F)C(C(=O)NC2CCCCC2)c2cccs2)cc1C (stereo unspecified)

AC50, active:
Cc1cc([N+](=O)[O-])ccc1NCc1ccccc1 15.8 µM, COc1cccc(-c2cc(NCc3cccs3)ncn2)c1 12.6 µM, CCC[C@@H]1C[C@@]1(CCC)C(NC(=O)c1ccco1)c1ccc(Cl)cc1 (stereo partly specified) 3.98 µM, CC(C)[C@H](NC(=O)OC(C)(C)C)[C@@H](O)CC(=O)OC(C)(C)C 3.16 µM, CCN(Cc1ccccc1)Cc1cccc([N+](=O)[O-])c1 0.794 µM, COc1cccc(C2=NOC(C(=O)NCc3ccccc3)C2)c1 (stereo unspecified) 12.6 µM, CC1=CC(C)(C)Nc2ccc(CSc3ccccc3)cc21 0.631 µM, COc1cccc(-c2nccc(-n3ccnc3)n2)c1 7.94 µM, Cc1cccc(NC(=O)CC2Nc3cccc4cccc(c34)NC2=O)c1 (stereo unspecified) 14.1 µM, COc1ccc([N+](=O)[O-])cc1NC(=O)CC(C)c1ccccc1 (stereo unspecified) 11.2 µM, Cc1c(C(=O)O)oc2ccc(S(=O)(=O)NCc3ccc4c(c3)OCO4)cc12 15.8 µM, Cc1ccc(CCNC(=O)C2CC(c3ccccc3[N+](=O)[O-])=NO2)cc1 (stereo unspecified) 2.51 µM

activity, negative = inhibition, inactive:
O=C(O)c1cc(N=Nc2ccc([N+](=O)[O-])cc2)ccc1O -8.54% [at 11.4 µM], Cc1ccc(N=Nc2ccc(N)cc2C)c(S(N)(=O)=O)c1 3.5% [at 11.4 µM], OCCN(CCO)c1ncnc2nc[nH]c12 -3.25% [at 11.4 µM], O=C(O)[C@@H]1[C@@H](C(=O)NCc2ccccn2)[C@@H]2C=C[C@@H]1O2 8.57% [at 11.4 µM], Cc1cc(N2CCN(C)CC2)n2nc(-c3ccc(Cl)cc3)nc2n1 15% [at 11.4 µM], CCN1C(=O)[C@H]2[C@H]3[C@H](O)[C@H](O)C/C(=N/NC(=O)OCc4ccccc4)[C@H]3CC[C@@H]2C1=O 1.32% [at 11.4 µM], N=C(N)SCCCN -11.8% [at 11.4 µM], O=S(=O)(O)c1ccc(N=Nc2ccc3c(S(=O)(=O)O)cccc3c2O)c2ccccc12 -18.7% [at 11.4 µM], Cc1ccc(S(=O)(=O)N[C@H]2COC(=O)[C@H](C)COC(=O)[C@H](C)NC(=O)C/C=C\[C@H]2C)cc1 12.2% [at 11.4 µM]
